The target of assay [1] is Luciferin 4-monooxygenase (Photinus pyralis) (UniProt P08659). The experiment in a line: qHTS assay to identify small molecule inhibitors of firefly luciferase (AID 1224835). Also: series mostly up to about 120 µM; nearly all actives have a fitted effect of over 25% in size. An outline of the steps:
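Biochemical qHTS: compounds run as interplate titrations against purified firefly enzyme, with D-luciferin and ATP each at its KM concentration. Light output recorded by CCD imaging.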

Assay [2] can be described thus: qHTS assay to identify small molecule antagonists of the constitutive androstane receptor (CAR) signaling pathway - cell viability counter screen (AID 1224837). Also: series mostly up to about 92 µM; nearly all actives have a fitted effect of over 45% in size. An outline of the steps: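 Fluorescence from CellTiter-Fluor served as the viability signal. Human hepatoma HepG2 cells stably bearing hCAR and CYP2B6-2.2kb received compound plus CITCO (50 nM final) for 23 hr.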

Assay [3] can be described thus: qHTS assay to identify small molecule antagonists of the estrogen related receptor signaling pathway with the pleiotropic PPARgamma coactivator (PGC) from Tox21 10K library - cell viability counter screen (AID 1224840; active = well fitted cell-killing curve with a large enough effect in the repeat runs, not every such curve was filed as active; also: nearly all actives have a fitted effect of over 40% in size; also: potency is read from the fitted curve at half-maximal effect). In short, it runs like this: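 Compounds in DMSO, alongside positive and negative controls, were pinned onto PGC/ERR cells (2,000 per well). Exposure lasted 17.5 hours at 37 C, followed by a 30-minute CellTiter-Fluor incubation and fluorescence reading.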

Assay [4] addresses Thyrotropin receptor (Homo sapiens) (UniProt P16473). The experiment in a line: qHTS assay to identify small molecule agonists of the thyroid stimulating hormone receptor (TSHR) signaling pathway (AID 1224843; calls by dose curve; also: nearly all actives have a fitted effect of over 45% in size). An outline of the steps:
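TSHR-HEK293 cells in agonist mode, 30 min room-temperature step, then cAMP measured by competitive HTRF (cAMP-d2 with anti-cAMP cryptate) after 1 h at room temperature. Tested at 15 concentrations in triplicate.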

The nature of assay [5]: qHTS assay to identify small molecule agonists of the hypoxia (HIF-1) signaling pathway - cell viability counter screen (AID 1224844; calls by dose curve; also: nearly all actives have a fitted effect of over 50% in size). An outline of the steps:
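Luminescent ATP content (CellTiter-Glo, 30 min, room temperature) served as the viability measure in HRE-bla ME-180 cells exposed to compounds for 17 hrs in low-serum medium (0.5% dialyzed FBS).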

The target in assay [6] is Nuclear receptor subfamily 1 group I member 3 (Homo sapiens) (UniProt Q14994). As to the kind of experiment: qHTS assay to identify small molecule antagonists of the constitutive androstane receptor (CAR) signaling pathway (AID 1224838).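 Also: HepG2 cells stably expressing hCAR with CYP2B6 luciferase reporter stimulated by CITCO; nearly all actives have a fitted effect of over 40% in size.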 Also: potency is read from the fitted curve at half-maximal effect. In short, it runs like this:
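Quantitative HTS in double-stable HepG2-CYP2B6-hCAR cells. After 4 h plating, cells get compound (15 concentrations) and CITCO at 50 nM final, incubate 24 h at 37 C, then ONE-Glo luminescence is read.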

Assay [7] can be described thus: qHTS assay to identify small molecule agonists of the constitutive androstane receptor (CAR) signaling pathway - cell viability counter screen (AID 1224836). Also: series mostly up to about 92 µM; nearly all actives have a fitted effect of over 45% in size. An outline of the steps: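 Compound titrations (15 concentrations) went onto HepG2-CYP2B6-hCAR cells 4 h after seeding, alongside PK11195 at a final 0.75 uM; a 23 h, 37 C/5% CO2 incubation preceded CellTiter-Fluor viability measurement.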

The target of assay [8] is Nuclear receptor subfamily 1 group I member 3 (Homo sapiens) (UniProt Q14994). As to the kind of experiment: qHTS assay to identify small molecule agonists of the constitutive androstane receptor (CAR) signaling pathway (AID 1224839).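 Also: HepG2 cells stably carrying human CAR and a CYP2B6 luciferase reporter; series mostly up to about 92 µM; nearly all actives have a fitted effect of over 15% in size.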 An outline of the steps: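 In this screen, CAR-driven CYP2B6 promoter activity is measured by luminescence in HepG2-CYP2B6-hCAR cells after 24 h with test compounds and 0.75 uM PK11195 (final concentration).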
Sequence of Nuclear receptor subfamily 1 group I member 3 (Homo sapiens) (Q14994 whole entry, looked up): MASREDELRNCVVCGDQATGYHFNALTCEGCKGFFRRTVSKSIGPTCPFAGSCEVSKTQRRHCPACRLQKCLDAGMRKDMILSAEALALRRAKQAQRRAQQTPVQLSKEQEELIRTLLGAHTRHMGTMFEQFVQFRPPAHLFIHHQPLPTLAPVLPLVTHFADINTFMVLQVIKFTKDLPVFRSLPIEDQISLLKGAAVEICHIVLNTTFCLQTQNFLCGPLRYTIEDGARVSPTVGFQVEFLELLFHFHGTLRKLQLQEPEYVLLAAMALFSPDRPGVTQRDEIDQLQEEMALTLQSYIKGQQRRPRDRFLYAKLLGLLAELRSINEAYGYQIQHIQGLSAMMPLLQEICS

Assay [9] can be described thus: qHTS assay to identify small molecule antagonists of the estrogen related receptor signaling pathway with the pleiotropic PPARgamma coactivator (PGC) from Tox21 10K library (AID 1224841; call rule not given here; also: series mostly up to about 92 µM; actives are mostly falling curves and most rising ones were filed inactive; nearly all actives have a fitted effect of over 50% in size). An outline of the steps: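 Compound exposure ran 18 hours at 37 C in PGC/ERR cells (2,000/well) that had first rested 6 hours in a 37 C/5% CO2 incubator. Luciferase activity was then detected with One-Glo after a 30-minute room-temperature step.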

The nature of assay [10]: qHTS assay to identify small molecule agonists of the estrogen related receptor signaling pathway with the pleiotropic PPARgamma coactivator (PGC) from Tox21 10K library (AID 1224842). Also: nearly all actives have a fitted effect of over 15% in size. In short, it runs like this: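 PGC/ERR reporter cell line, 2,000 cells per well, incubated 6 h at 37 C before 23 nL compound in DMSO was added. After 18 h at 37 C, One-Glo luminescence read following 30 min at room temperature.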

The structures appear in SMILES notation. Results filed as inconclusive are left out. A number with no mark means an inactive call. Active and inactive are the calls of the source. Unless noted, calls follow the shape of the dose curve; as a rule, active = well fitted curve in the direction sought with a large enough effect in the repeat runs; inconclusive = weak or mixed curves; inactive = no such curve, though single readings can be large; an effect the other way counts as inactive or inconclusive.
% is scaled to controls: 0 for no effect and ±100 for the full control effect.

Sequence of Thyrotropin receptor (Homo sapiens) (P16473 whole entry, looked up): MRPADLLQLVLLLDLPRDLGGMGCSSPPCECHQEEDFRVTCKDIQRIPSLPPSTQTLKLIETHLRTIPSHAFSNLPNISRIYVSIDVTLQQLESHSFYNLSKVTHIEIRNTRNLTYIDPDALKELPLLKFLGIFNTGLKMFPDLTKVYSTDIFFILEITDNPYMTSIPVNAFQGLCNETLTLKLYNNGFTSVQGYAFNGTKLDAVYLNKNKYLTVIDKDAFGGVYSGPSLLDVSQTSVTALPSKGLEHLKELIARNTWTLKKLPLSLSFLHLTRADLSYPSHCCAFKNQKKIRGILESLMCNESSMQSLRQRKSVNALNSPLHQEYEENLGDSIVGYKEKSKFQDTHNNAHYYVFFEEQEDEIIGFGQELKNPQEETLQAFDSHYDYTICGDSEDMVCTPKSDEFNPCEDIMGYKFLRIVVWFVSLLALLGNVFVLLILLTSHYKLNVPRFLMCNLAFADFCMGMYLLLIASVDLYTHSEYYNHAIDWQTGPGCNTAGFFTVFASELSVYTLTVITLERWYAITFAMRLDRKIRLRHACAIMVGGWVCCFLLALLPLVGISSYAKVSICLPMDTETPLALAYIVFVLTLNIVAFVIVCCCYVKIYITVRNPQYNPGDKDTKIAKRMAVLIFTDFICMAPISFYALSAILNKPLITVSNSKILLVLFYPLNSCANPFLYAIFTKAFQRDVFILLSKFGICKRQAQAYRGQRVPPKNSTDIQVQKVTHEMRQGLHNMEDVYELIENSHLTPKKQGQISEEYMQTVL
Sequence of Luciferin 4-monooxygenase (Photinus pyralis) (P08659 whole entry, looked up): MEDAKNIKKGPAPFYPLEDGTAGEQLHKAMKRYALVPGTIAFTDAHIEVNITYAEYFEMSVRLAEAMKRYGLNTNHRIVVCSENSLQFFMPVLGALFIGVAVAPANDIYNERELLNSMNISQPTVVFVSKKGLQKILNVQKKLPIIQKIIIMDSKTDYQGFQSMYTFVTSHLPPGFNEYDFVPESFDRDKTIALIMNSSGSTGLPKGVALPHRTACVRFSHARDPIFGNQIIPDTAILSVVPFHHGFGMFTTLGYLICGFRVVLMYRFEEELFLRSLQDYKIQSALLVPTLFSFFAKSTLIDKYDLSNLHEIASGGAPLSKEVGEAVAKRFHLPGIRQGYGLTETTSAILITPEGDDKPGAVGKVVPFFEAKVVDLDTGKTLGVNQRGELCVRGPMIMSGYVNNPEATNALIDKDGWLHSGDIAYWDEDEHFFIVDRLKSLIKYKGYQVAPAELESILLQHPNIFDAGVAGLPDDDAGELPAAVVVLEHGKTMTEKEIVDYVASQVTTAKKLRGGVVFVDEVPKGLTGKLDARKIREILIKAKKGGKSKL

As to `C=CC(C)(CCC=C(C)C)OC(=O)c1ccccc1` (stereo unspecified), the Potency entry in assay [1], in [2], in assay [3], in assay [4] and in assay [5] was “inactive” throughout.
As to `NC1CCN(c2nc3c(cc2F)c(=O)c(C(=O)O)cn3-c2ccc(F)cc2F)C1` (stereo unspecified), the Potency entry in [1], in assay [2], in assay [6], in assay [3] and in assay [4] was “inactive” in each case.
On to `CCCCCCCCCO`, for which the Potency result in [7], in [2], in assay [6], in [8], in assay [3] and in assay [9] was “inactive” in each case. Besides, the Potency result in assay [10], in [4] and in [5] was “inactive” throughout.
For the molecule `CC(C)(C)c1cc(O)c(C(C)(C)C)cc1O`, the Potency result in assay [1], in assay [10] and in assay [4] was “inactive” each time.
For `CCCCCCc1ccc(N)cc1`, the Potency result in assay [7], in assay [2], in assay [6], in assay [8], in assay [3] and in assay [9] was “inactive” each time. The Potency entry in assay [10], in assay [4] and in assay [5] was “inactive” throughout.
For `Cc1ccc(C(=O)C(C)CN2CCCCC2)cc1` (stereo unspecified), the Potency entry in assay [7], in assay [2], in assay [6], in assay [8], in assay [3] and in assay [9] was “inactive” throughout. In addition, the Potency entry in assay [10], in assay [4] and in assay [5] was “inactive” in each case.
As to `CC[C@]12CCCN3CCc4c(n(c5ccccc45)C(=O)C1)[C@@H]32`, the Potency result in assay [1], in assay [3], in assay [9], in assay [10] and in assay [4] was “inactive” each time.
`CCCCCOC(=O)COc1cc(N2C(=O)C3=C(CCCC3)C2=O)c(F)cc1Cl`: the Potency result in [1], in assay [2], in [3], in assay [4] and in [5] was “inactive” in each case.
For `CCCCCCCCCCCCC(=O)O`, the Potency result in assay [7], in assay [2], in assay [6], in assay [8], in [3] and in assay [4] was “inactive” in each case. In addition, in assay [5], the Potency entry is “inactive”.
In the case of `CCCCCCCCCC=O`, the Potency entry in [1], in [2], in assay [3] and in assay [4] was “inactive” throughout.
For `Cc1cc(NC(=O)C(=O)O)cc(C)c1Oc1ccc(O)c2c1CCC2`, the Potency entry in assay [7], in assay [2], in assay [6], in assay [3], in [9] and in assay [10] was “inactive” in each case. For the same molecule, the Potency entry in [5] was “inactive”.
On to `Cc1ccccc1N=Nc1ccc(N=Nc2c(O)ccc3ccccc23)c(C)c1`, for which the Potency entry in assay [7], in assay [2], in [6], in assay [3], in assay [9] and in assay [10] was “inactive” in each case. Also, the Potency entry in assay [4] and in [5] was “inactive” in each case.
Regarding `FC(F)(F)C(F)(F)C(F)(F)C(F)(F)C(F)(F)C(F)(F)CCI`, the Potency result in assay [7], in assay [2], in assay [6], in assay [8], in [3] and in assay [4] was “inactive” in each case.
`CCc1nn(C2CCCCC2)c2cc(C3(C#N)CCC(C(=O)O)CC3)ccc12` (stereo unspecified): the Potency entry in assay [1], in [6], in [10], in assay [4] and in assay [5] was “inactive” in each case.
With `CC(C)=CCCC(C)CC=O` (stereo unspecified), the Potency result in assay [1], in [2], in [3], in assay [4] and in assay [5] was “inactive” in each case.
`C=CC(=O)OCC(C)OCC(C)OCC(C)OC(=O)C=C` (stereo unspecified): the Potency entry in assay [7], in assay [6], in assay [8] and in assay [5] was “inactive” in each case. The Potency in [3] is 54.5 µM (active).
Consider `CC(=O)N(O)CCCCCNC(=O)CCC(=O)N(O)CCCCCNC(=O)CCC(=O)N(O)CCCCCN`, for which the Potency result in assay [7], in [2], in assay [3], in assay [10], in assay [4] and in [5] was “inactive” in each case.
Regarding `O=c1[nH]cnc2ccccc12`, the Potency entry in [2], in assay [3], in [4] and in [5] was “inactive” each time.
`Cc1cc(O)ccc1N`: the Potency in assay [6] was 3.08 µM (active). For the same molecule, the Potency entry in [8], in [9] and in assay [4] was “inactive” in each case.
For `CC1(C)CCC(C)(C)c2cc(NC(=O)c3ccc(C(=O)O)cc3)ccc21`, the Potency entry in assay [2], in assay [8], in assay [3] and in assay [4] was “inactive” each time.
Regarding `CC(C)c1cccc(C(C)C)c1NC(=O)NS(=O)(=O)c1cc(C(C)(C)O)co1`, the Potency result in assay [7], in [2], in assay [3], in assay [4] and in [5] was “inactive” throughout.
For `CN(c1nccc(=O)[nH]1)C1CCN(c2nc3ccccc3n2Cc2ccc(F)cc2)CC1`, the Potency entry in [2], in assay [6], in assay [8], in assay [3], in assay [4] and in [5] was “inactive” throughout.
For the molecule `CCN(CCO)CCCC(C)Nc1ccnc2cc(Cl)ccc12` (stereo unspecified), the viability change, negative = cytotoxic in assay [7] was -11% [at 8.39 µM]; in assay [3], 1.55% [at 8.39 µM]. For the same molecule, the activity change, negative = cytotoxicity in assay [2] was -10.3% [at 8.39 µM]; in [5], 2.32% [at 6.97 µM]. For the same molecule, the activation in [4] is -1.08% [at 8.39 µM].
In the case of `O=S1(=O)N=C(O)c2ccccc21`, the Potency result in assay [7], in [2], in [3] and in assay [4] was “inactive” each time.
As to `CCOC(=O)C1=C(C)NC(C)=C(C(=O)OC)C1c1cccc([N+](=O)[O-])c1` (stereo unspecified), the Potency result in assay [2], in assay [6], in assay [3], in assay [4] and in [5] was “inactive” in each case.
For the molecule `CC(C)(C)C1CCCCC1O` (stereo unspecified), the Potency entry in assay [2], in [6], in assay [8], in [3], in assay [4] and in assay [5] was “inactive” each time.

The record behind these values is PubChem BioAssay (Tox21).
